Results as given in PubChem BioAssay AID2599 (Sanford-Burnham Center for Chemical Genomics, 2010).
In all, about 330,000 compounds went through this assay and about 5,800 (1.8%) were called active. The entries come from a sample that favours actives as a whole. Unmarked numbers belong to inactive results.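 The calls were made as follows: active = inhibition above about 50% at the single tested dose (limit read from the data); inactive = the rest.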

What follows are compounds tested against Sentrin-specific protease 6 (Homo sapiens) (UniProt Q9GZR1) (assay: inhibition of human SENP6 catalytic domain – biochemical, luminescence, uHTS, primary screen (AID 2599;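 also: plate controls were DMSO wells with enzyme for no effect and DMSO wells lacking enzyme for full effect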)). Conditions: Recombinant SENP6 catalytic domain, aminoluciferin luminescence; at 10 µM; hits give high values.
Sequence of Sentrin-specific protease 6 (Homo sapiens) (Q9GZR1 628-1112 limits assumed): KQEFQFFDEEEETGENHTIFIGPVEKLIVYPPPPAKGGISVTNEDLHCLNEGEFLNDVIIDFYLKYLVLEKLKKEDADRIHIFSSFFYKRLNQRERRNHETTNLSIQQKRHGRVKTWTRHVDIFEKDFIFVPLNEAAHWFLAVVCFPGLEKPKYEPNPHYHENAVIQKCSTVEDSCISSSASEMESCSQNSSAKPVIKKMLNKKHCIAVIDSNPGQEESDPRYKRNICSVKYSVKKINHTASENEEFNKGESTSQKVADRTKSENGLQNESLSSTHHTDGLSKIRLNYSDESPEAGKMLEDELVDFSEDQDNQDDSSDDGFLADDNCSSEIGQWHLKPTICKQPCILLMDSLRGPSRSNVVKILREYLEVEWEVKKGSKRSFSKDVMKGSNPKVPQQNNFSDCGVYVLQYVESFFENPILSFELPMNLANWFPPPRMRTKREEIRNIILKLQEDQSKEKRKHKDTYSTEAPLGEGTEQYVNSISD
Work on `CC(=O)Nc1ccc(/C=C/C(=O)c2ccccc2)cc1` yielded an inhibition of -17%. `Cc1cc(C(=O)Cn2cnc3cc([N+](=O)[O-])ccc3c2=O)c(C)n1CC1CCCO1` (stereo not given) was tested, and the inhibition was -13.2%. `COc1cc(OC)c(NC(=O)C2CCCN2C(=O)OCc2ccccc2)cc1Cl` (stereo not given) showed an inhibition of -8.31%. In the case of `COc1ccc(-c2noc(CNC(=O)C(C)Oc3ccccc3)n2)cc1` (stereo not given), the inhibition is reported as -14.5%. For `CC1CCC(CN2CCN=C2N(C)C)CC1` (stereo not given), the inhibition was -19.7%. For `O=C1CCC(=O)N(c2ccccc2)N1`, the inhibition was -18.9%. `CCCc1ccc(OCCNC(=O)c2ccco2)cc1` was tested, and the inhibition was 14.5%. In the case of `O=C(Nc1c2c(nn1-c1cccc(Cl)c1)CS(=O)(=O)C2)c1cccs1`, the inhibition is reported as -6.08%. `Cn1c(=O)c(=O)n(C)c2cc(S(=O)(=O)NCCN3CCN(c4ccccc4F)CC3)ccc21` gave an inhibition of -19.5%. With `Cc1ccc(S(=O)(=O)/N=C(\CN2CCOCC2)N2CCOCC2)cc1` the inhibition was 12.4%. `Cc1c(NC(=O)CSCc2ccccc2)cccc1C(=O)O` was tested, and the inhibition was 9.84%. Compound `O=C(C1=C[C@H](c2coc3ccccc3c2=O)C[C@H](OCc2ccc(CO)cc2)O1)N1CCN(Cc2ccccc2)CC1` has an inhibition of -13.7%. Work on `CCOC(=O)N1CCN(c2cc(C)c([N+](=O)[O-])cc2F)CC1` yielded an inhibition of -3.66%. `Cc1cccc(C(=O)Nc2nnc(S(=O)(=O)N3CCCCCC3)s2)c1` was tested, and the inhibition was 33.1%. `Cc1cc(C(=O)Nc2nnc(C3CC3)s2)c(C)s1` was tested, and the inhibition was 76.1% (active). For `CC1=NN(C(=O)CCc2ccccc2O)C(O)(C(F)(F)F)C1` (stereo not given), the inhibition was 13.7%. For `CCN(CC)C(=O)CSc1ncnc2c1cnn2-c1ccccc1`, the inhibition was 22.4%. Compound `COc1ccc(C(=O)Nc2cc(C)c(NC(=O)c3ccccc3OC)cn2)cc1` has an inhibition of 37.3%. With `O=C(Nc1nccs1)C1CCN(S(=O)(=O)c2ccc(Cl)c(C(F)(F)F)c2)CC1` the inhibition was -4.6%. `COc1ccc(C(=O)Nc2cccc(NC(=O)c3ccc(OC)cc3OC)n2)c(OC)c1` gave an inhibition of -18%. `COc1ccc(-c2nc(-c3ccccc3)no2)c(OC)c1` was tested, and the inhibition was 97.7% (active). For `Oc1c(Br)cc(/C=N/NC(=S)NCC2CCCO2)cc1Br` (stereo not given), the inhibition was -26.9%. In the case of `CCCc1cc(C(=O)Nc2ccc(Cl)cn2)cs1`, the inhibition is reported as 86.5% (active). In the case of `C/C(=N\Nc1nc2ccccc2[nH]1)c1cccs1`, the inhibition is reported as 60.7% (active). `O=C1NNC(c2ccccc2)=N/C1=C\c1ccc(Cl)cc1` showed an inhibition of 29.3%. Work on `N#CCc1c(C#N)c(N)nc(N2CCCC2)c1C#N` yielded an inhibition of -5.83%. Work on `Fc1c(F)c(C(F)(F)F)c(F)c(F)c1N1CCN(c2ccc3nnc(C(F)(F)F)n3n2)CC1` yielded an inhibition of 3.56%. In the case of `Nc1ncc(-c2cc3ccccc3oc2=O)s1`, the inhibition is reported as 92.4% (active). `Cc1cccc(NC(=O)Cc2ccc(Br)cc2)n1` was tested, and the inhibition was 16%. `OC(CN=c1sc2ccccc2n1CC(O)COc1ccccc1)COc1ccccc1` (stereo not given) was tested, and the inhibition was -0.866%. In the case of `CC(=O)N(c1ccc2oc(=O)sc2c1)S(=O)(=O)c1ccc(C)cc1`, the inhibition is reported as 15.9%. For `CSCCC(Nc1ccc(S(=O)(=O)N2CCOCC2)cc1[N+](=O)[O-])C(=O)OCC(=O)N(C(C)C)C(C)C` (stereo not given), the inhibition was -3.58%. With `CCOc1ccc(NC(=O)COc2ccc(S(=O)(=O)N3CCCC3)cc2)cc1` the inhibition was -19.8%. With `CCc1c(C)nc2c(-c3ccccc3)c(C)nn2c1Nc1ccc(NC(C)=O)cc1` the inhibition was -6.24%. With `CNc1nc(Nc2ccc(C)c(Cl)c2)nc(N)c1[N+](=O)[O-]` the inhibition was 99.7% (active). In the case of `Cc1cccc(OC(=O)c2sc3ncn(C)c(=O)c3c2C)c1`, the inhibition is reported as 52.6% (active). `CCCOc1ccc(N2C(=O)CC(N(CCc3ccc(S(N)(=O)=O)cc3)C(C)=O)C2=O)cc1` (stereo not given) gave an inhibition of -12.7%. Compound `Cn1c2ccccc2c2cc(/C=C(\NC(=O)c3ccccc3)C(=O)NCC(=O)O)ccc21` has an inhibition of -6.28%. `Cc1cc(C(=O)N/N=C/c2ccc(N3CCOCC3)cc2)c(C)o1` was tested, and the inhibition was 84.3% (active). `CCOC(=O)Cc1csc(SCC(=O)NC(C)C23CC4CC(CC(C4)C2)C3)n1` (stereo not given) was tested, and the inhibition was -13.9%. With `Cc1cccc(C2=N/C(=C/c3cccs3)C(=O)O2)c1` the inhibition was 9.27%. `Cc1cc(N/C=C\C(=O)c2ccc(Cl)c(Cl)c2)no1` was tested, and the inhibition was -3.41%. `CC(OC(=O)CN1C(=O)COc2ccccc21)C(=O)NCc1ccc(F)cc1` (stereo not given) was tested, and the inhibition was -3.56%. For `Cc1cccc(/C=N/NC(=O)CNc2cccc3ccccc23)n1`, the inhibition was 78.3% (active). Work on `O=C(Cc1ccsc1)N1CCN(S(=O)(=O)c2cc(C(F)(F)F)cc(C(F)(F)F)c2)CC1` yielded an inhibition of -12.7%. `CC(=NCc1ccco1)C1=C(O)c2ccccc2C1=O` showed an inhibition of 18.6%. `C[C@H](NC(=O)C1CC(=O)N(c2ccc3c(c2)OCCO3)C1)C(=O)N1CCC(C(=O)O)CC1` (stereo not given in full) showed an inhibition of -10.8%. Compound `COC(=O)c1ccc(S(=O)(=O)N2CCc3ccccc3C2)cc1` has an inhibition of -14.9%. Work on `O=C(Nc1ccc(-c2ccc3nncn3n2)cc1)C1CCCCC1` yielded an inhibition of -18.8%. `O=C(Nc1ccn(Cc2ccccc2F)n1)c1ccc(COc2ccc(Cl)cc2Cl)o1` was tested, and the inhibition was 25.5%. `COc1ccc(C(=O)NCC2CCCCC2)cc1S(=O)(=O)N1CCCC1` showed an inhibition of -0.795%. With `O=C(OCc1ccc(-c2ccccc2)cc1)c1cccc(O)c1` the inhibition was 2.41%. Work on `Cc1ccc(NC(=S)N(CCCN2CCCC2)Cc2cccn2Cc2ccc(Cl)cc2)cc1` yielded an inhibition of -18%. For `O=C(/C=C/c1ccco1)NC(=S)Nc1ccccc1Br`, the inhibition was 6.12%. `COc1ccc(C(CC(=O)c2ccccc2)S(=O)(=O)c2ccccc2)cc1` (stereo not given) was tested, and the inhibition was 59.1% (active). With `CSc1ccccc1NC(=O)c1cc(C2CC2)on1` the inhibition was 52% (active). With `Cc1c(C(=O)NNC(=O)c2ccncc2)oc2ccccc12` the inhibition was -3.56%. `CN(C(=O)c1ccccc1)c1nccnc1C#N` gave an inhibition of 11.5%. Compound `CC(=O)Nc1cccc(-c2nc3ccccc3s2)c1C` has an inhibition of -16.1%. In the case of `Cc1noc(C)c1C(=O)Nc1ccccn1`, the inhibition is reported as -8.05%. For `O=C(Nc1cccc(O)c1)c1ccc(C(=O)c2ccccc2)o1`, the inhibition was 2.68%. `COc1ccc(CCNC(=O)CCNS(=O)(=O)c2cc(Br)cnc2N)cc1OC` was tested, and the inhibition was -5.77%. With `CC(=O)N1C(=O)/C(=C2\SC(=S)N(NC(=O)c3ccc(O)cc3)C2=O)c2ccccc21` the inhibition was 80.2% (active). With `O=C(Nc1cccnc1Cl)c1cc(-c2ccccc2O)on1` the inhibition was 17.2%. `CCCCNC(=O)c1cn(CC)c2cc(N3CCN(C(=O)c4ccco4)CC3)c(F)cc2c1=O` showed an inhibition of 12.7%. In the case of `CC(C)(C)CC(C)(C)NCC(O)COCCOc1ccc(Br)cc1` (stereo not given), the inhibition is reported as 9.07%. Work on `COC(=O)c1sccc1NC(=O)CC1C(=O)NCCN1C(=O)Nc1ccc(F)cc1F` (stereo not given) yielded an inhibition of -25.4%. `COc1ccc(CN(C)C(=O)Cc2ccsc2)c(OC)c1OC` showed an inhibition of -22.6%. Work on `CN(CC1CCCN(CCc2cccc(C(F)(F)F)c2)C1)C(=O)c1ccc2nc[nH]c2c1` (stereo not given) yielded an inhibition of -6.57%. Compound `CS(=O)(=O)c1ccc2nc(NC(=O)c3ccc(Cl)nc3)sc2c1` has an inhibition of 0.381%. Compound `CC(C)C(NC(=O)c1cccc(S(=O)(=O)N2CCOCC2)c1)C(=O)NCCc1ccccn1` (stereo not given) has an inhibition of 0.86%. In the case of `O=C(Nc1cccc2cccnc12)c1cccc(Cl)c1`, the inhibition is reported as 38.9%. `CN(C)C(=O)c1ccc(NC(=O)COC(=O)c2cc3c(s2)CCCCC3)cc1` gave an inhibition of -9.42%. In the case of `O=C(COc1ccc([N+](=O)[O-])cc1Cl)Nc1ccc2[nH]c(=O)[nH]c2c1`, the inhibition is reported as -8.3%. With `Cc1cc(C)cc(NC(=O)N2CCCCCCC2)c1` the inhibition was -8.39%. Compound `O=C(CN1CCN(c2cccc(Cl)c2)CC1)Nc1ccc(S(=O)(=O)N2CCOCC2)cc1` has an inhibition of 5.09%. With `O=c1c(-c2ccccc2)coc2cc(O)ccc12` the inhibition was 60.4% (active). Compound `COc1c(C=O)c(CCN(C)C(=O)c2ccc(F)cc2)cc2c1OCO2` has an inhibition of -13.8%. Compound `COc1ccccc1NC(=O)CCSc1nnc(-c2ccc(O)cc2)o1` has an inhibition of -8.69%. `CCc1ccc(Oc2coc3cc(O)ccc3c2=O)cc1` showed an inhibition of 14%. In the case of `O=C(CSc1ccccn1)Nc1nc2c(ccc3ccccc32)s1`, the inhibition is reported as -10.2%. `CC1(C)C2CCC13CS(=O)(=O)NC3C2` (stereo not given) gave an inhibition of -8.89%. `C=CCC[C@H](Cc1ccc(F)cc1)C(=O)OC[C@H](C)NC(=O)[C@H](CC=C)CC(=O)N(CCO)Cc1ccccc1` was tested, and the inhibition was -7.07%. Compound `COc1cc(NC(=O)c2ccc3c(c2)OCO3)ccc1NC(=O)c1cccs1` has an inhibition of -45.6%. With `Brc1ccccc1C1Nc2cccc3cccc(c23)N1` the inhibition was 51.7% (active). `Nc1[nH][nH]c(=O)c1N=Nc1ccc2c(c1)OCO2` was tested, and the inhibition was 51.5% (active). In the case of `CCn1c(SCC(=O)NNC(=O)c2ccc(OC)cc2)nnc1C(C)C`, the inhibition is reported as -13.3%. `CNC(=S)N/N=C/c1ccc(OCc2ccccc2)c(Br)c1` gave an inhibition of -0.485%. `Cc1ccc(NC(=O)c2cc(-c3ccccc3O)n[nH]2)cc1C` was tested, and the inhibition was -12.4%. Compound `CCCCN(CC)CCNC(=O)CCNC(=O)Cn1ccc2ccccc2c1=O` has an inhibition of -9.66%. For `Nc1c(N(CCCO)C(=O)C2CCCC2)c(=O)[nH]c(=O)n1Cc1ccccc1`, the inhibition was -9.42%. In the case of `CCc1ccc2oc(-c3ccc(N)cc3)nc2c1`, the inhibition is reported as 96.1% (active). For `CCCCc1cc(=O)oc2cc(C)cc(OCc3nn[nH]n3)c12`, the inhibition was -1.99%. In the case of `COc1ccccc1N1CCN(S(=O)(=O)CCNC(=O)c2ccc(OC(C)C)cc2)CC1`, the inhibition is reported as -8.31%. For `COc1ccc(N=C(C)c2sc3ccccc3c2O)cc1`, the inhibition was 82.8% (active). `CC(C)n1c(NCc2c[nH]c3ccccc23)nc2ccccc21` was tested, and the inhibition was 9.71%. In the case of `O=C(COC(=O)c1ccccc1Cl)NC1CCCCCCC1`, the inhibition is reported as -12.9%. Compound `O=C(/C=C/c1ccc2c(c1)OCO2)NCc1cn2cc(Cl)ccc2n1` has an inhibition of -4.65%. With `COc1cc(SC)ccc1C(=O)Nc1nc(C)cs1` the inhibition was 97.3% (active). `CCOc1ccc(N2C(=O)CSC2=NC#N)cc1` gave an inhibition of -18.7%.
